Test results reported in PubChem BioAssay (EPA / NIEHS).
Records with an inconclusive call do not appear. The source made the active and inactive calls. The calls were made as follows: active = hit-call score of the fitted dose curve at least 0.9, where 1 is the maximum; inconclusive = response in the unintended direction; inactive = score below 0.9.

What was measured:
[1] = target: Cellular tumor antigen p53 (Homo sapiens) (UniProt P04637); test: TOX21_p53_BLA_p2_ratio: Tox21 HCT-116 p53 Agonism Beta-lactamase Assay, Ratio, Phase 2 (AID 2283592)
In short: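 HCT116 cells carrying a p53-responsive beta-lactamase reporter were plated, incubated 5 h at 37C, then dosed with compounds in DMSO (217-fold dilution) for 16 h. CCF4-AM substrate was added for 2 h at room temperature; the 460/530 nm emission ratio gave gain-of-signal activity relative to DMSO.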

[2] = target: Cellular tumor antigen p53 (Homo sapiens) (UniProt P04637); test: TOX21_p53_BLA_p3_ratio: Tox21 HCT-116 p53 Agonism Beta-lactamase Assay, Ratio, Phase 3 (AID 2283596)
In short: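 HCT116 p53-bla cells (4000/well) given compound in DMSO (217-fold dilution) after 5 h, incubated 16 h at 37C. CCF4-AM substrate 2 h at room temperature; 460/530 nm emission ratio, gain fitted against DMSO.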

[3] = TOX21_p53_BLA_p4_viability: Viability Assessment in the Tox21 HCT-116 p53 Agonism Beta-lactamase Assay, Phase 4 (AID 2283597);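 also: hits lower the luminescence signal meaning cytotoxicity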
In short: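 HCT116 p53-bla cells (4000/well) rested 5 h at 37C, then received compounds in DMSO (217-fold dilution) for 16 h at 37C, 5% CO2. CellTiter-Glo was added after the CCF4-AM read, and luminescence was read after 30 min at room temperature.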

[4] = target: Cellular tumor antigen p53 (Homo sapiens) (UniProt P04637); test: TOX21_p53_BLA_p5_ratio: Tox21 HCT-116 p53 Agonism Beta-lactamase Assay, Ratio, Phase 5 (AID 2283599)
In short: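 Beta-lactamase reporter ratio (blue 460 nm over green 530 nm, 405 nm excitation) after 2 h CCF4-AM loading, in HCT-116 cells exposed 16 h at 37 C to compounds pinned at 217-fold dilution. Increases relative to DMSO baseline scored.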

[5] = target: Cellular tumor antigen p53 (Homo sapiens) (UniProt P04637); test: TOX21_p53_BLA_p4_ratio: Tox21 HCT-116 p53 Agonism Beta-lactamase Assay, Ratio, Phase 4 (AID 2283601)
In short: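 Signal is the blue/green (460nm/530nm) ratio of cleaved versus uncleaved CCF4-AM substrate, read after 2 h substrate loading. Cells were HCT116 carrying the p53-responsive beta-lactamase reporter, dosed 16 h at 37C, 5% CO2; CellTiter-Glo measured in parallel.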

[6] = TOX21_p53_BLA_p5_viability: Viability Assessment in the Tox21 HCT-116 p53 Agonism Beta-lactamase Assay, Phase 5 (AID 2283600)
In short: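 Cells were plated at 4000/well, rested 5 h at 37C, then given compounds in DMSO (217-fold dilution) for 16 h at 37C, 5% CO2. Following the CCF4-AM beta-lactamase read, CellTiter-Glo was added and luminescence was read after 30 min at room temperature.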

Measured: outcome

Chain of Cellular tumor antigen p53 (Homo sapiens) (P04637 whole entry, looked up): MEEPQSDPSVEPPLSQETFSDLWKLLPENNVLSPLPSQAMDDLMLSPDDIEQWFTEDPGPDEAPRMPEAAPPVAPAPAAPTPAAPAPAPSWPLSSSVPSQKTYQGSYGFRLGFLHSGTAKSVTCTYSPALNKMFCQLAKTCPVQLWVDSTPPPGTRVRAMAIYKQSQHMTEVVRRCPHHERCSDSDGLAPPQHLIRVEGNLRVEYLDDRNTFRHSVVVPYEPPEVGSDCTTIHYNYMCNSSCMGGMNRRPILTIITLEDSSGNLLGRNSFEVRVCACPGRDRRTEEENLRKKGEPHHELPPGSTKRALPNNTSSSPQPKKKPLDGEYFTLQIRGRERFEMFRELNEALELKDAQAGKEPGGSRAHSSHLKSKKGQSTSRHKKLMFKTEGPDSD

NC1=NCC2c3ccccc3Cc3ccccc3N12 (centres undefined)
not listed: [6]
inactive: all other assays above

CO[C@@]1(NC(=O)C2SC(=C(C(N)=O)C(=O)O)S2)C(=O)N2C(C(=O)O)=C(CSc3nnnn3C)CS[C@@H]21 (some centres undefined)
inactive: [1] | [2] | [3] | [5]

CC1CCCC(=O)C1=O (centres undefined)
not listed: [4]
inactive: all other assays above

CCOCC(O)COc1ccc(NC(=O)CC[S+](C)C)cc1 (centres undefined)
inactive: [1] | [2] | [4]

C=C1[C@H](CO)[C@@H](O)C[C@@H]1n1cnc2c(=O)[nH]c(N)nc21
not listed: [4]
inactive: all other assays above

NC(=O)OC[C@@H]1[C@H](NC(=O)/C(=N\OCC(=O)O)c2csc(N)n2)C(=O)N1S(=O)(=O)O
not listed: [3]
inactive: all other assays above

CC(C)NC[C@@H](O)COc1cccc2ccccc12
not listed: [3]
inactive: all other assays above

C=CC(=O)OCC1CCCO1 (centres undefined)
inactive: [1] | [2] | [4]

Nc1ccc(N=Nc2ccc(N)cc2)cc1
inactive: [1] | [2] | [4]

CC(=O)c1ccc(Cl)c(Cl)c1Cl
inactive: [1] | [2] | [4] | [6]

CCCOCC(C)OCC(C)O (centres undefined)
not listed: [3]
inactive: all other assays above

CCOc1ccc(S(=O)(=O)O)c2cccnc12
inactive: [1] | [2] | [4] | [6]

CNC[C@@H]1CC[C@@H](N)[C@@H](O[C@H]2[C@H](O)[C@@H](O[C@H]3OC[C@](C)(O)[C@H](NC)[C@H]3O)[C@H](N)C[C@@H]2N)O1
inactive: [1] | [2] | [3] | [6]

CC1(C)CO[C@@H](CC(=O)O)CN1
inactive: [1] | [2] | [3] | [5]

CCOC(=O)CC(=O)C(=O)OCC
inactive: [1] | [2] | [3] | [5]

O=C(O)CCC/C=C\C[C@@H]1[C@@H](/C=C/[C@@H](O)COc2cccc(Cl)c2)[C@H](O)C[C@@H]1O
inactive: [1] | [2] | [4]

C=CC[N@@+]12CC[C@@]34c5ccccc5N5/C=C6/[C@H]7C[C@H]8[C@@]9(CC[N@@+]8(CC=C)C/C7=C/CO)c7ccccc7N(/C=C(/[C@@H](C[C@@H]31)/C(=C\CO)C2)[C@H]54)[C@@H]69
inactive: [1] | [2] | [4]

COc1cc(C(=S)N2CCOCC2)ccc1O
not listed: [3]
inactive: all other assays above

CCCOC(=O)c1ccccc1O
inactive: [1] | [2] | [4] | [6]

CC(=O)OCC[N+](C)(C)C
not listed: [4]
inactive: all other assays above

NC(=O)OCC(O)COc1ccc(Cl)cc1 (centres undefined)
inactive: [1] | [2] | [4]

O=[N+]([O-])c1ccc(Oc2ccc([N+](=O)[O-])cc2)cc1
inactive: [1] | [2] | [4] | [6]

C[C@]12CC[C@@H]3c4ccc(OC(=O)c5ccccc5)cc4CC[C@H]3[C@@H]1CC[C@@H]2O
inactive: [1] | [2] | [4] | [6]

O=C(CCNNC(=O)c1ccncc1)NCc1ccccc1
not listed: [3]
inactive: all other assays above
